Assay outcomes as filed in PubChem.
D2 PAM-1 = Beta-Arrestin HTS for Positive Allosteric Modulators of the Human D2 Dopamine Receptor: Potentiators; DiscoveRx D2 beta-arrestin cells, luminescence, 90 min; 100% = 57 uM dopamine signal; D(2) dopamine receptor (Homo sapiens), P14416; actives 0.23% (n = 360,000); AID 624464, 2012; potentiation, % (no concentration beside the values); in the data active means potentiation above about 50%; inconclusive means mostly about 30% to 49%
Target sequence (P14416 whole entry, looked up): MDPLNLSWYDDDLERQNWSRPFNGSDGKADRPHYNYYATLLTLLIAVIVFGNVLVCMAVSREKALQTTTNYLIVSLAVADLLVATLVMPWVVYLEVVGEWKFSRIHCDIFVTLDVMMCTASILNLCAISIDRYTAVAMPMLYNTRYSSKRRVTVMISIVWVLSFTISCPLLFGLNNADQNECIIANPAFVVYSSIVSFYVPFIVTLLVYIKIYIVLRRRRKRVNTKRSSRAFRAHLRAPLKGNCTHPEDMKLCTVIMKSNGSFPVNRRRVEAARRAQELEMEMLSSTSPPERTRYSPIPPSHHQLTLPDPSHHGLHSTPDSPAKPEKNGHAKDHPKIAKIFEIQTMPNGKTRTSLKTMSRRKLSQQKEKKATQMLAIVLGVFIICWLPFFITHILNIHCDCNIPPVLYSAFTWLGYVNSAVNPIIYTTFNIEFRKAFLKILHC
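PathHunter beta-arrestin assay in DiscoveRx D2 cells. Compounds were added with an EC20 of dopamine (50 nM final) for 90 min at 37 deg C. Luminescence was read 1 h after detection reagent, with 57 uM dopamine as the EC100 control.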
D2 ag-1 = HTS Assay for Allosteric Agonists of the Human D2 Dopamine Receptor: Primary Screen for Agonists | activation, % at 2 µM | actives 0.53% (n = 340,000) | D(2) dopamine receptor (Homo sapiens), P14416 | HEK293 T-REx D2 cells, calcium flux agonist mode | AID 485358, 2010;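 active means activation over 3 SD above normal in the single-dose calcium agonist read, cut at about 30% in these data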; further: 0% is about no effect
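Tetracycline-induced HEK293 T-REx cells with force-coupled D2 receptor, plated overnight at 30 C, loaded with no-wash calcium dye. After a 10 s baseline, compound was pin-added and calcium flux read kinetically for 180 s; calcium rises flagged agonists.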
D2 PAM-2 = HTS Assay for Positive Allosteric Modulators of the Human D2 Dopamine Receptor: Primary Screen for Potentiators; D(2) dopamine receptor (Homo sapiens), P14416; HEK293 T-REx D2, calcium flux, EC20 dopamine potentiation; potentiation, % at 10 µM; actives 0.34% (n = 340,000); AID 485347, 2010;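 active means potentiation over 3 SD above the plate norm, cut at about 30% in these data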; further: 0% is about no effect
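Using a no-wash calcium dye in inducible, force-coupled HEK293 Trex cells expressing D2, we tracked fluorescence each second for 180 s after compound, then for 180 s after EC20 dopamine to detect augmented signalling.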
D2 antagonist = HTS Assay for Allosteric Antagonists of the Human D2 Dopamine Receptor: Primary Screen for Antagonists; inhibition, % at 10 µM; HEK293 TREx D2 cells, calcium flux, dopamine EC80; D(2) dopamine receptor (Homo sapiens), P14416; actives 2% (n = 340,000); in the data active means inhibition above about 30%; inactive means below that, where a call was filed; further: 0% is about no effect
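Inhibition of EC80 dopamine-driven calcium flux, recorded kinetically, defines activity here; cells are a tetracycline-induced HEK293 T-REx line expressing force-coupled D2.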
D2 ag-2 = Beta-Arrestin HTS for Positive Allosteric Modulators of the Human D2 Dopamine Receptor: Agonists; actives 0.084% (n = 360,000); DiscoveRx PathHunter D2 beta-arrestin, luminescence, 90 min; 100% = 57 uM dopamine signal; D(2) dopamine receptor (Homo sapiens), P14416; activation, % (concentration not given with the values); in the data active means activation above about 40%; inconclusive means between about 15% and that limit
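Agonist mode: compounds alone added to overnight-plated D2 PathHunter cells for 90 min at 37 C, with 57 uM final dopamine (EC100) defining full response. Beta-arrestin recruitment detected by chemiluminescent reagent, read after 1 h at ambient temperature.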
LDHA inh = qHTS assay for inhibitors of human lactate dehydrogenase; purified LDHA, NADH/diaphorase-resazurin fluorescence; hits give low values; actives 0.15% (n = 480,000); L-lactate dehydrogenase A chain (Homo sapiens), P00338; activity change, % (values are at about 110 or 230 µM); AID 1347041, 2019; in the data active means activity change below about -30%; inconclusive means mostly about -25% to -30%;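 further: plate controls were DMSO wells for no effect and wells without enzyme for full effect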
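LDH5 2 nM; NADH 0.06 mM, pyruvate 0.2 mM; 200 mM Tris pH 7.4, EDTA, Tween-20; 5 min RT. Detection: diaphorase 0.133 mg/mL + resazurin 37 µM, fluorescence ex540/em590 at 0 and 20 min; normalized to enzyme-free and DMSO wells.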
Starred values were filed as active, the others as inactive; u = inconclusive; x = not tested or not shown. Sampled rows, rich in hits. Any-hit rate of the full collection: about 2.1%.

SMILES	D2 PAM-1	D2 ag-1	D2 PAM-2	D2 antagonist	D2 ag-2	LDHA inh
Cc1cc(NC(=O)CS(=O)CC(=O)Nc2c(C)cccc2C)ccc1-n1cnnn1 (stereo not given)	-2	1	-3	-15	5	-6
Cc1cccc(NS(=O)(=O)c2cc3c(cc2C)n(C)c(=O)c(=O)n3C)c1	0	36*	-11	26	3	-3
O=C(Cc1c(F)cccc1Cl)Nc1cccc(S(=O)(=O)NC2=NCCCCC2)c1	-25	0	4	31*	-1	1
O=C(O)/C(=C\c1cccnc1)NC(=O)c1ccccc1	x	x	x	x	x	4
Cc1ccccc1-c1cc(C(=O)N/N=C/c2cccnc2)c2ccccc2n1	-14	12	-2	33*	-3	0
O=C(CN1CCN(CCC(=O)Nc2ccccc2F)CC1)Nc1ccc(Cl)cc1	2	-1	8	129*	5	-3
CCc1ccc(-c2cc(C(=O)NCc3cccnc3)c3ccccc3n2)cc1	x	x	x	x	x	-2
Cc1cccc(-c2nc(CSc3nc4c(c(=O)[nH]3)CCC4)c(C)o2)c1	8	0	8	43*	8	15
CC(C)(C)c1cc(/C=C/C(=O)O)cc(C(C)(C)C)c1O	x	x	x	x	x	-5
CN(Cc1ccccc1)c1nc2c(c(=O)n(Cc3ccccc3Cl)c(=O)n2C)n1C	x	x	x	x	x	0
COc1cc(/C=C/C(=O)c2ccc(CC(C)C)cc2)cc(OC)c1O	x	x	x	x	x	51
O=C(COc1ccc(Br)cc1)NCCNC(=O)c1ccncc1	-16	0	-11	47*	-8	-1
COc1ccc(Cn2c(C)nc3oc4cc(OC)ccc4c(=O)c3c2=O)cc1	-38	0	-11	72*	-6	2
Cc1ccc(N/C(N)=N/c2nc(C)cc(N3CCCCC3)n2)c(C)c1	-18	8	-19	35*	6	-8
COc1ccc(/C(N)=N/OC(=O)c2ccc3ccccc3c2)cc1OC	19	x	x	x	12	-6
O=C(CSc1nnc(-c2c[nH]c3ccccc23)o1)N1CCNC1=O	x	x	x	x	x	5
COc1ccc(CNC(=O)c2ccc3c(c2)N(Cc2ccccc2C)C(=O)c2ccccc2S3=O)cc1 (stereo not given)	x	0	12	x	x	-5
Cc1ccnc2c1ccc1c(C)ccnc12	-25	1	-18	43*	-5	8
Cc1ccc(NNC(=O)c2cc(C)on2)c(C)c1	-2	1	7	-8	2	7
CCNc1c(NC(=O)c2cc(Cl)ccc2OC)c(=O)oc2ccccc12	x	x	x	x	x	-11
CCCC(c1nnnn1CS(=O)(=O)c1ccc(C)cc1)N1CCN(CC)CC1 (stereo not given)	-11	5	0	-22	-3	-9
CCN1CCCC1CNC(=O)c1[nH]c2ccc(OC)cc2c1C (stereo not given)	-22	x	-35	40*	-5	2
N/C(=N\OC(=O)c1cc(Cl)ccc1Cl)c1cccnc1	73*	x	5	x	u	-7
O=C(NCCc1ccccc1)C(=O)NCC1OCCN1S(=O)(=O)c1ccc(Br)cc1 (stereo not given)	-4	0	-2	31*	11	-6
CCOC(=O)Nc1ccc2c(c1)nc(CN1CCCCC1)n2C	x	0	-26	31*	x	x
COc1cc2[nH]c(=S)nc(NCc3ccccc3)c2cc1OC	-6	-1	5	-4	10	-4
CN1CCN(Cc2ccc(-c3ccc(Cl)cc3)o2)CC1	-18	1	-32	1	1	-3
CC(C)(C)C(=O)/C=c1\s/c(=C\c2ccc(-c3ccc([N+](=O)[O-])cc3)o2)c(=O)n1CC(=O)NC(N)=O	4	206*	-29	91*	4	-3
CCC(=O)Nc1ccc(-c2csc(NCCN(CC)CC)n2)cc1	x	x	x	x	x	-9
